Where “and” joins values, the source holds several entries; their conditions need not be identical. Equal entries are not always repeated. Inconclusive results are not listed. Calls of active or inactive are those of the source. The calls were made as follows, unless noted: active = hit-call score of the fitted dose curve at least 0.9, where 1 is the maximum; inactive = score below 0.9.

A short description of assay [1]: BSK_IMphg_SRB.Mphg: Macrophage Viability Assessment in the BioMAP Diversity Plus: IMphg Assay (AID 2284295). The conditions noted are these: primary human endothelial cells with macrophages. Put shortly: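 Cytotoxicity read-out: parallel cultures fixed with 10% TCA, stained with 0.1% sulforhodamine B, read at 560 nm. System combines venular endothelium and macrophages; sampled 24 h post-dosing, fitted positively relative to DMSO control.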

For a further assay, the system named is TTR (gene 7276). Kind of assay: CCTE_GLTED_hTTR_0.5uM: CCTE's human Transthyretin (hTTR) Inhibition Assay, with 0.5uM TTR, Great Lakes Toxicology and Ecology Division (GLTED) Lab (AID 2284320). Put shortly: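 Probe (ANSA) displacement from 0.5 uM human transthyretin was followed by fluorescence (ex 380, em 475) after a 2 h incubation with chemical. Activity was scored as signal loss and fitted positively relative to DMSO.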

The nature of assay [2]: CCTE_Padilla_ZF_Score.Craniofacial: CCTE's 144 Hour Post-fertilization zebrafish Assay Score for Craniofacial Malformation, Padilla Lab (AID 2284405). Summed up:
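Craniofacial defects were scored at 6 dpf by two blinded observers using stereomicroscopy. Exposure of wild-type embryos began at 6–8 hpf in sealed wells of 10% Hanks' solution at 26C, with chemical removed by rinsing at 5 dpf.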

A short description of assay [3]: CCTE_Padilla_ZF_Score.Edema: CCTE's 144 Hour Post-fertilization zebrafish Assay Score for Edema Malformation, Padilla Lab (AID 2284406). Summed up:
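Edema scored at 6 dpf by two blinded observers under a stereo microscope, in single outbred wild-type larvae exposed from 6-8 hpf in sealed wells (Hanks', 26C, 14:10 h light) and chemical-free after a 5 dpf rinse.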

Assay [4] can be described thus: CCTE_Padilla_ZF_Score.Spine: CCTE's 144 Hour Post-fertilization zebrafish Assay Score for Spine Malformation, Padilla Lab (AID 2284407). Put shortly:
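Spine malformation scored at 6 dpf by two independent blinded observers under stereomicroscope, after static sealed exposure from 6–8 hpf at 26C in Hanks' solution with rinse on 5 dpf. Positive-direction fit against DMSO control.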

Assay [5] can be described thus: CCTE_Padilla_ZF_Score.Swim_bladder: CCTE's 144 Hour Post-fertilization zebrafish Assay Score for Swim Bladder Malformation, Padilla Lab (AID 2284408). Put shortly:
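Swim bladder inflation scored at 6 dpf by two blinded observers under a stereo microscope. Exposure ran from 6–8 hpf in sealed wells of 10% Hanks' at 26C, with rinsing at 5 dpf; DMSO served as baseline.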

A short description of assay [6]: CCTE_Padilla_ZF_Score.Position: CCTE's 144 Hour Post-fertilization zebrafish Assay Score for Position, Padilla Lab (AID 2284409). Summed up: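 Wild-type zebrafish embryos (with chorions) exposed singly from 6–8 hpf in sealed wells of Hanks' solution at 26C, rinsed at 5 dpf. At 6 dpf, blinded assessors scored abnormal water-column position by brightfield stereomicroscopy, relative to DMSO.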

Assay [7] is described as follows: CCTE_Padilla_ZF_Score.Living: CCTE's 144 Hour Post-fertilization zebrafish Assay Score for Viability, Padilla Lab (AID 2284410).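 Also: larval death at 6 dpf judged by absent heartbeat or coagulation.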 Summed up:
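Mortality at 6 dpf, judged as absent heartbeat or coagulation by two blinded observers, after sealed static exposure beginning at 6–8 hpf at 26C. Larvae were rinsed free of chemical at 5 dpf, and activity was fitted relative to DMSO.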

The nature of assay [8]: CCTE_Padilla_ZF_Score.General: CCTE's 144 Hour Post-fertilization zebrafish Assay Score for General Malformation, Padilla Lab (AID 2284411). Summed up: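 Malformation, death and hatching were scored at 6 dpf by two blinded observers under a stereo microscope. Embryos were dosed singly from 6-8 hpf in sealed plates of 10% Hanks' at 26C and rinsed on 5 dpf; DMSO baseline.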

Assay [9] in a line: CCTE_Padilla_ZF_Score.Tail: CCTE's 144 Hour Post-fertilization zebrafish Assay Score for Tail Malformation, Padilla Lab (AID 2284414). Summed up:
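Tail malformations were scored at 6 dpf by two blinded assessors under a stereo microscope. Chorionated embryos had been exposed from 6-8 hpf in sealed wells of 10% Hanks' at 26 C, then rinsed free of chemical at 5 dpf.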

Assay [10] in a line: CCTE_Padilla_ZF_Score.Blood_pooling: CCTE's 144 Hour Post-fertilization zebrafish Assay Score for Blood Pooling, Padilla Lab (AID 2284415). Put shortly:
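Blood pooling was scored at 6 dpf under a stereo microscope by two blinded assessors, fitted upward against DMSO. Single embryos were dosed at 6–8 hpf in 10% Hanks', kept sealed at 26C (14:10 h cycle) and rinsed at 5 dpf.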

Assay [11] can be described thus: CCTE_Padilla_ZF_Score.Any: CCTE's 144 Hour Post-fertilization zebrafish Assay Score for Any Mortality or Malformation, Padilla Lab (AID 2284416). Put shortly: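 Wild-type zebrafish embryos with chorions, one per well in 10% Hanks' from 6–8 hpf, dosed in sealed plates at 26 C, 14:10 h light:dark; rinsed at 5 dpf; blinded scoring at 6 dpf for death or malformation, versus DMSO.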

The target in assay [12] is human Retinoic Acid Receptor beta (RARb), RARB (gene 5915) (UniProt P10826). As to the kind of experiment: ATG_RARb_TRANS: Attagene TRANS-FACTORIAL HepG2 Assay for human Retinoic Acid Receptor beta (AID 2283004; active = hit-call score of the fitted dose curve at least 0.9, where 1 is the maximum). Summed up:
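Transient transfection of HepG2 with multiple reporter units → chemical dosing, 24 h → total RNA isolation → RT with oligo(dT) → reporter-specific PCR, 6-FAM primer extension, HpaI digest → capillary electrophoresis. Positive direction vs DMSO control.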

The target in assay [13] is Retinoic acid receptor alpha (Homo sapiens) (UniProt P10276). As to the kind of experiment: ATG_RARa_TRANS: Attagene TRANS-FACTORIAL HepG2 Assay for human Retinoic Acid Receptor alpha (RARa) (AID 2283005; active = hit-call score of the fitted dose curve at least 0.9, where 1 is the maximum). Summed up: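 HepG2 cells transiently transfected with multiple reporter units expressing chimeric RARα-GAL4 fusion, with GAL4-UAS-driven reporters. After 24 h compound exposure, reporter mRNA induction quantified by RT-PCR and capillary electrophoresis with fluorescent labeling; gain-of-signal fitted relative to DMSO control.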
Chain of Retinoic acid receptor alpha (Homo sapiens) (P10276 whole entry, looked up, the tested form may be a part): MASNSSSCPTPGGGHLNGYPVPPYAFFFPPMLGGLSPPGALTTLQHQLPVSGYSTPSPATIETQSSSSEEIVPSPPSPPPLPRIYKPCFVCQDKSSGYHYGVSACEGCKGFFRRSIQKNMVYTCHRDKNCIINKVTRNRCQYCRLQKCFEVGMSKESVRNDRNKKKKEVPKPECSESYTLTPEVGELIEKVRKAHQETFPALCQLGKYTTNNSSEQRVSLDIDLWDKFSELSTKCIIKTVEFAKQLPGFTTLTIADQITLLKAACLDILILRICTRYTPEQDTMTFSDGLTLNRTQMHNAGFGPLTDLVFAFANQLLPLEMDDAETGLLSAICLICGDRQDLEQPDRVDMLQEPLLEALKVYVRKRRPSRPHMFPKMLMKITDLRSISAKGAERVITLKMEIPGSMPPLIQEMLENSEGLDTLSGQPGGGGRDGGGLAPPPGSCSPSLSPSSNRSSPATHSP

In assay [14] the target is human Adenosine A2a Receptor (AdoRA2a), ADORA2A (gene 135) (UniProt P29274). Kind of assay: NVS_GPCR_hAdoRA2a: NovaScreen (NVS) G Protein-Coupled Receptor Assay for human Adenosine A2a Receptor (AdoRA2a) (AID 2283256; active = hit-call score of the fitted dose curve at least 0.9, where 1 is the maximum). Put shortly:
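Compounds screened in duplicate at 25 uM, with actives followed up in concentration series, for displacement of a radioligand from HEK293-derived receptor protein. Bound counts read by filter scintillation at 1.5 hours, DMSO as baseline.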

Assay [15] is described as follows: CEETOX_H295R_11DCORT: CeeTox H295R High-throughput Steroidogenesis Assay for 11-Deoxycortisol (11DCORT) (AID 2283432). The note with it: actives raise or lower the signal. Summed up: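 H295R cells prestimulated 48 h with 10 uM forskolin, then exposed 48 h to chemical in 0.1% DMSO. 11-Deoxycortisol in medium quantified by HPLC-MS/MS after MTBE extraction; bidirectional fit versus DMSO. MTT viability read in same wells.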

Assay [16] is described as follows: CEETOX_H295R_OHPREG: CeeTox H295R High-throughput Steroidogenesis Assay for OH-Pregnenolone (OHPREG) (AID 2283434). The note with it: actives raise or lower the signal. Summed up: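 Readout: HPLC-MS/MS of 17alpha-hydroxypregnenolone in medium after 48 h chemical exposure of H295R cells pretreated with forskolin. Values fitted bidirectionally relative to DMSO; chemicals reducing viability to 20–70% were retested after 10-fold dilution.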

Assay [17] can be described thus: CEETOX_H295R_OHPROG: CeeTox H295R High-throughput Steroidogenesis Assay for OH-Progesterone (OHPROG) (AID 2283435). The conditions noted are these: actives raise or lower the signal. Put shortly:
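Medium steroid levels read by LC-MS/MS after 48 h chemical treatment (0.1% DMSO) of human adrenal H295R cells that had been forskolin-primed (10 uM, 48 h). Gain or loss fitted against DMSO; MTT cytotoxicity checked per well.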

Assay [18] is described as follows: CEETOX_H295R_CORTIC: CeeTox H295R High-throughput Steroidogenesis Assay for Corticosterone (CORTIC) (AID 2283437).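 Also: corticosterone secreted into medium quantified by mass spectrometry.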 The conditions noted are these: actives raise or lower the signal. Put shortly: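 Steps: seed H295R, adhere overnight; 10 uM forskolin 48 h; replace with chemical (0.1% DMSO) 48 h; extract medium with MTBE; quantify corticosterone by HPLC-MS/MS; score bidirectionally vs DMSO.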

Assay [19] in a line: CEETOX_H295R_CORTISOL: CeeTox H295R High-throughput Steroidogenesis Assay for Cortisol (AID 2283438).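 Also: cortisol secreted into medium quantified by LC-MS/MS.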 The note with it: actives raise or lower the signal. Summed up: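 Cortisol measured by HPLC-MS/MS after MTBE extraction of medium from H295R cells exposed 48 h to chemical (0.1% DMSO), following 48 h prestimulation with 10 uM forskolin. Viability assessed by MTT in the same wells.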

Chain of human Retinoic Acid Receptor beta (RARb), RARB (gene 5915) (P10826 whole entry, looked up): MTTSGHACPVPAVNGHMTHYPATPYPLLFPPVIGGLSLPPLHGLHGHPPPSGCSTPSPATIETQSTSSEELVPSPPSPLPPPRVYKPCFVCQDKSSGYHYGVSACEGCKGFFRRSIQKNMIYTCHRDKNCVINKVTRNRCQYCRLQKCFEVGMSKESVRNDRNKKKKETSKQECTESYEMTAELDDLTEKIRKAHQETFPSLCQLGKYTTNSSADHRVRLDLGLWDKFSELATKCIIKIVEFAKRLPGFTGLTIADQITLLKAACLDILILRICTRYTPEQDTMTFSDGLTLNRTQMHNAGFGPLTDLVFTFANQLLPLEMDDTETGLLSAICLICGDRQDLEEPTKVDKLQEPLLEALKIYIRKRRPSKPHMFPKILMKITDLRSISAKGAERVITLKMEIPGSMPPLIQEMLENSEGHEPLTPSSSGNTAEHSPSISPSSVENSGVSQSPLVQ
Chain of human Adenosine A2a Receptor (AdoRA2a), ADORA2A (gene 135) (P29274 whole entry, looked up): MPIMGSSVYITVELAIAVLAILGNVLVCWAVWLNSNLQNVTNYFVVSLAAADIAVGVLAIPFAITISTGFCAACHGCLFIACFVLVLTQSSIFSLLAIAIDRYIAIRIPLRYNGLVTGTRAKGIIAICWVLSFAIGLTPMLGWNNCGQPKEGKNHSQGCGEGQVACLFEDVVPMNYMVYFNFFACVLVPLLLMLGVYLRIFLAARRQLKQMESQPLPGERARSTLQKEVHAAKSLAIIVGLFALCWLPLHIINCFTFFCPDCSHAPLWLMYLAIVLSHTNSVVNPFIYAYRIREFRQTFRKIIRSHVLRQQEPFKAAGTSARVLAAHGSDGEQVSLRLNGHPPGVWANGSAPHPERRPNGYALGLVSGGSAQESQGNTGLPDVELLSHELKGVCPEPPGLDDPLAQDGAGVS

The term AC50 denotes the midpoint of the concentration-response curve, whichever way the signal moves. For the molecule `OC(C(F)(F)F)(C(F)(F)F)C(O)(C(F)(F)F)C(F)(F)F`, the AC50 in [1] is 41.5 µM (active) and 37.7 µM (active); in the assay on TTR (gene 7276), 11000 nM (active); in assay [2], 2570 nM (active); in assay [3], 2660 nM (active); in assay [5], 2660 nM (active); in [7], 11800 nM (active). Also, the AC50 was 1180 nM (active) in assay [8] and 2210 nM (active) in [11]. For the same molecule, the molecule was classed as inactive in [4], in assay [6], in assay [9] and in assay [10].
On to `CCC(C)(CCC(C)C)C(=O)O` (stereo not given), for which the molecule was classed as inactive in [12], in assay [13] and in assay [14].
Regarding `CCO[Si](CCCN)(OCC)OCC`, the call in [15], in assay [16], in [17], in assay [18] and in assay [19] was inactive.
